MITF TRPM1 HTS: MITF TRPM1 promoter activation in melanoma cells. SK-MEL-5 TRPM1-promoter luciferase, 24 h; % of positive control, neutral wells = 0. activation, % at 12.5 µM. 0.75% of 300,000 active;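 active = mean activation of at least 80% with every replicate also reaching 80%; inconclusive = mean reaches 80% but some replicate falls short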;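 note: 0% = neutral control wells and 100% = parthenolide positive control wells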
MLL AF4-AF9 inh: blocks AF4 peptide binding to human AF9; AID 651704; inhibition, % at 10 µM; 0.47% of 350,000 active; AlphaScreen, biotin-AF4 peptide binding to FLAG-AF9; P42568;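 active = every replicate reaching a set inhibition limit, whatever the replicate mean, cut at about 25% in these data; inconclusive = mean inhibition reaches that limit but some replicates miss it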;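 note: 0% = plate neutral control median and 100% = total signal loss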
Target sequence (P42568 whole entry, looked up): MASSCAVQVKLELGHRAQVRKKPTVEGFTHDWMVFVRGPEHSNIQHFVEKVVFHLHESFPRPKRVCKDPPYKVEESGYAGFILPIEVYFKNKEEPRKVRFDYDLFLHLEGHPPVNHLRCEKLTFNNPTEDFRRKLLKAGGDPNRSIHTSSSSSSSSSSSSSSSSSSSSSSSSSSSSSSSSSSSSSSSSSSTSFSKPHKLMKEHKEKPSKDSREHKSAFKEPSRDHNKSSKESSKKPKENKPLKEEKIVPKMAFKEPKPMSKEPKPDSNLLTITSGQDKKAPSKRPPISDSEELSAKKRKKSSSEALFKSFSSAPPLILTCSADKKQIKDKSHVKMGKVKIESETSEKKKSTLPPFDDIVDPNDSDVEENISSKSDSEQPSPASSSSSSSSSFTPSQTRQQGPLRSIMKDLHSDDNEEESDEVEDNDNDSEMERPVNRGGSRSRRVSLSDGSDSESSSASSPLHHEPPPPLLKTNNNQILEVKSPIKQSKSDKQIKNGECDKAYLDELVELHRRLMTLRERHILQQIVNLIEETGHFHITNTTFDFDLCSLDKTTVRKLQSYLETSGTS
Wnt bcat act: Wnt/beta-catenin pathway activation. AID 743398. Wnt/beta-catenin reporter cell assay, activator, plate reader. 1.2% of 300,000 active. activation, % at 9.35 µM; in the data active = activation above about 30%, passing the limit was not always enough; inconclusive = no clear call, values can overlap the other calls;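 note: 0% = neutral control wells and 100% = positive control wells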
esBAF inh: inhibitors of esBAF chromatin remodeling in mouse ES cells; Bmi1-luciferase knock-in reporter, 24 h; 100% = twice the neutral-well signal; reporter increase, % at 12.5 µM; 2% of 350,000 active; AID 602393; in the data active = activation above about 40%; inconclusive = no clear call, values can overlap the other calls;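 note: 0% = median of the plate's neutral control wells and 100% = double that signal; a rise in the Bmi1 reporter signal indicates esBAF inhibition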
Ecoli rRNA inh: inhibits bacterial ribosomal RNA function over humanized ribosomes | 1.6% of 350,000 active | E. coli WT GFP vs humanized-ribosome RFP mutants, fluorescence, 24 h; active compounds read low; DMSO median 0, no signal -100 | GFP signal change (wild-type ribosome), % (test concentration not listed);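 active = significant combined selectivity score with lowered wild-type GFP, culture density cut under 30%, mutant RFP and density less affected; inactive = any of these conditions unmet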
Ring1 derepress: confirmation of esBAF inhibitors: Ring1 de-repression in mouse ESCs; shares compounds with esBAF inh; mouse ESC E14, Ring1 mRNA RT-qPCR fold change; fold change at 33 µM; 550 tested, under 10 active; AID 743176;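 active = Ring1 gene expression raised more than 2-fold over untreated cells in both replicates at either tested dose; inconclusive = only one replicate above 2-fold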;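 note: Ring1 transcript normalised to actin housekeeping signal by TaqMan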
Fgf4 repress: esBAF inhibition confirmed by Fgf4 repression | shares compounds with esBAF inh | mouse ESC E14, Fgf4 mRNA qPCR fold change; active compounds read low | Fgf4 expression fold change at 33 µM | 4% of 550 active | AID 743177;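 active = Fgf4 expression under 0.8 fold of control in both repeat measurements at one or both tested doses; inconclusive = under 0.8 fold in just a single repeat measurement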;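 note: Fgf4 transcript normalised to actin in duplex TaqMan qPCR; cells exposed to compound for 24 h before lysis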
esBAF Bmi1 qPCR: de-represses Bmi1 in mouse ESCs, confirming esBAF inhibition. shares compounds with esBAF inh. mouse ESE14 ES cells, Bmi1 mRNA qPCR fold; active compounds read high. fold change at 33 µM. 550 tested, under 10 active. AID 743180;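 active = Bmi1 expression fold change above 6 at either tested concentration, seen in replicate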;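 note: higher fold means more Bmi1 de-repression and stronger esBAF inhibition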
A549 tox SP: kills or reduces viability of A549 cells; shares compounds with esBAF inh; A549 cytotoxicity, plate reader; cell viability change % (negative = cytotoxic), % at 25 µM, hits read low; 550 tested, under 10 active; call rule not given here
HepG2 cytotox SP: kills or reduces viability of HepG2 cells; 4% of 550 active; HepG2 cytotoxicity, plate reader; active compounds read low; shares compounds with esBAF inh; AID 743189; activity change, negative = inhibition, % at 25 µM; in the data active = activity change below about -50%
HEK293 tox SP: HEK293 cell cytotoxicity at single point. shares compounds with esBAF inh. 3% of 550 active. AID 743190. activity change, negative = inhibition, % at 25 µM, hits read low. plate reader; in the data active = activity change below about -38%, passing the limit was not always enough
An asterisk follows results filed as active; u = inconclusive; x = not tested or not shown. The list is not random: actives were taken first. Their share in the collection is about 3.7%.

SMILES	MITF TRPM1 HTS	MLL AF4-AF9 inh	Wnt bcat act	esBAF inh	Ecoli rRNA inh	Ring1 derepress	Fgf4 repress	esBAF Bmi1 qPCR	A549 tox SP	HepG2 cytotox SP	HEK293 tox SP
CCOc1ccccc1N1CCN(C(=O)c2ccc(-c3ccc(OC(C)=O)cc3)cc2)CC1	-11.4	1.1	-3.0	-3.2	-22.8	x	x	x	x	x	x
COCCN1C(=O)c2ccc(C(=O)Nc3nccs3)cc2C1=O	-3.8	x	1.0	-6.2	x	x	x	x	x	x	x
COc1ccccc1N/C=C/c1onc(C)c1[N+](=O)[O-]	-4.2	x	-2.4	x	x	x	x	x	x	x	x
Cc1ncc([N+](=O)[O-])n1CCOC(=O)NC(Nc1ccc(F)cc1)C(Cl)(Cl)Cl (stereo not given)	-12.9	-8.4	-0.8	-0.1	-16.2	x	x	x	x	x	x
C(=N\N1CCN(c2ccccc2)CC1)/c1ccccc1	90.7*	9.4	-1.9	62.9*	15.3	0.994	0.998	1.49	-0.8	10.2	-0.4
CN(C)S(=O)(=O)c1ccc2c(c1)/C(=C/c1cc3c([nH]1)CCCC3)C(=O)N2	69.0	-2.6	34.5*	59.0*	15.0	2.24*	1.06	7.72*	-17.3	21.9	-6.2
CCNC(=O)C[C@@H]1CC[C@@H]2[C@@H](COc3ccc(NC(=O)Nc4ccc(Cl)cc4)cc3C(=O)N2C)O1	x	0.3	x	-0.1	2.0	x	x	x	x	x	x
COc1cc(OC)cc(C(=O)/C=C2\Sc3ccccc3N2C)c1	25.9	-2.0	2.4	31.2	0.4	x	x	x	x	x	x
Cc1cccnc1NCC(O)COc1ccccc1 (stereo not given)	x	x	x	-3.4	x	x	x	x	x	x	x
CN(C)c1ccc(N=Nc2ccccc2C(=O)OCC(=O)Nc2ccccc2C(F)(F)F)cc1	5.5	15.0	3.7	53.5*	14.1	1.19	1.01	1.75	-14.5	0.9	-16.9
Cc1nc2ccc(OC(=O)c3ccccc3)cc2s1	-2.9	4.0	1.0	2.5	-17.0	x	x	x	x	x	x
Cc1cc(NC(=O)Nc2ccc3c(ccn3C)c2)sn1	105.9*	3.6	24.9	81.0*	x	1.46	0.938	1.48	-2.3	1.2	-10.9
CN(C)c1ccc(CN(C(=O)c2cc3ccccc3oc2=O)C2CCS(=O)(=O)C2)cc1 (stereo not given)	61.3	-2.8	27.8	69.9*	14.9	1.16	1.01	1.24	-1.7	-18.6	-0.4
CCN(C(=O)c1cccs1)c1nnc(-c2ccncc2)s1	18.3	x	18.2	58.2*	x	1.24	0.972	0.903	-3.6	-24.2	-9.0
COc1cc(C(=O)OCC(=O)Nc2cc(C)on2)c([N+](=O)[O-])cc1OC	-7.3	-1.1	-5.2	-4.4	6.1	x	x	x	x	x	x
c1ccc(Cn2cnc3ccccc32)cc1	63.4	x	x	105.8*	x	1.38	1.05	1.67	-0.2	-24.3	-10.0
O=C1C2C3c4ccccc4C(c4ccccc43)C2C(=O)N1c1cccnc1 (stereo not given)	-8.1	-1.0	-0.9	x	1.0	x	x	x	x	x	x
COc1cc(SC)ccc1C(=O)NCC1CCCCC1	97.3*	-14.6	0.2	65.2*	-9.1	1.04	0.833	1.44	-5.4	-17.3	-19.6
COc1ccccc1CNC(=O)COC(=O)Cc1c[nH]c2ccccc12	-3.8	-0.4	2.3	-2.3	-3.6	x	x	x	x	x	x
C1=NN(c2ccccc2)C=NN1c1ccccc1	68.4	-0.9	-5.1	69.2*	8.8	0.901	0.865	1.7	-4.7	-12.7	-59.9*
Cc1ccc(OCC(=O)Nc2ccc3c(c2)ncn3C)cc1	5.4	-1.0	-2.2	-6.8	0.2	x	x	x	x	x	x
C=CCNc1nc2cc(-c3ccccc3OC)sc2c(=O)n1C	x	-2.6	9.9	58.6*	-6.3	1.14	1.01	2.06	-10.7	-23.9	-5.0

Screens deposited in PubChem by Broad Institute.
